Compound activity (PubChem)
Many of the other results were omitted from the sample, so hits are more common in it than they were.
RBX1-CUL1 inh = blocks human RBX1-Cullin-1 di-ubiquitin formation; P62877+Q13616; in vitro K48 di-Ub FRET, acceptor:donor ratio, 45 min; inhibition, % at 10 µM; actives 0.6% (n = 140,000); AID 1347404; in the data active = inhibition above about 25%
Numbers without * were called inactive.

SMILES	RBX1-CUL1 inh
COC(=O)[C@]1(C#N)[C@@H](c2ccccc2)CSC12C(C)(C)C(=O)C2(C)C	5.8
CSc1[nH]c2ccccc2c1CN1CCCCC1	-0.1
C=CCN1C(=O)/C(=C/c2ccc(Br)s2)C(=O)NC1=S	1.2
O=C1NC(=S)N(c2cccc(F)c2)C(=O)/C1=C/c1ccc(Br)o1	93.8*
O=c1cccc2n1C[C@H]1C[C@H]2CN(Cc2nc(NCc3cccs3)c3ccccc3n2)C1	12.8
COc1ccc(C2c3c(c4ccccc4oc3=O)OC(=N)C2C#N)c(OC)c1OC (configuration not stated)	-3.1
NCCc1ccccc1Sc1ccccc1	9.1
Cc1cc(/C=C2\C(=O)NC(=S)N(c3cccc(Cl)c3)C2=O)c(C)n1-c1cc(C(=O)O)cc(C(=O)O)c1	55.4*
Cc1cc(/C=C2\C(=O)NC(=O)N(Cc3ccccc3)C2=O)c(C)n1-c1ccc(Cl)c(C(=O)O)c1	35.8*
CCC(C)(C)C1CCc2c(sc(NC(=O)C3C(C)(C)C3(C)C)c2C#N)C1 (configuration not stated)	8.3
N#CC1C(=N)Oc2c(c(=O)oc3ccccc23)C1c1ccc(Cl)cc1Cl (configuration not stated)	-3.1
CN1C2CCC(OC(=O)C(CO)c3ccccc3)C1CC2 (configuration not stated)	-11.7
COc1cccc(CCNCc2ccc(F)cc2)c1	-2.5
O=C1CCC(c2ccc(N3CCNCC3)cc2)=NN1	8.1
COC(=O)OCC12CCC(O1)C1(C)C(=O)OCC21 (configuration not stated)	56.0*
CCOC(=O)C1C(=N)Oc2c(c(=O)oc3ccccc23)C12C(=O)N(CC(=O)OC)c1ccccc12 (configuration not stated)	1.3
CN1CCN(Cc2ccc(F)cc2Cl)CC1CCO (configuration not stated)	0.2
CCOc1ccc(N2C(=O)/C(=C/c3cc(C)n(-c4ccc(S(N)(=O)=O)cc4)c3C)C(=O)NC2=S)cc1	27.6*
C=CC1CN2CCC1CC2[C@H](OC(=O)CC)c1ccnc2ccc(OC)cc12 (some centres not stated)	-5.4
O=C(CCN1CCN(CCOC(c2ccc(F)cc2)c2ccc(F)cc2)CC1)c1ccc(F)cc1	-2.1
N#CC(C#N)=Cc1csc2ccccc12	-14.5
CCOC(=O)CC1=C(C(=O)OCC)C2(C(=O)Nc3ccccc32)C(C(=O)OCCOC)C(=N)O1 (configuration not stated)	-10.4
N#CC1C(=N)Oc2c(c(=O)oc3ccccc23)C1c1ccc(O)cc1 (configuration not stated)	-9.7
COc1ccc(C=C2C(=O)NC(=S)NC2=O)c(OC)c1	-2.4
N#CC(C#N)=Cc1ccc([N+](=O)[O-])s1	27.0*
SMILES	RBX1-CUL1 inh
O=c1cccc2n1C[C@H]1C[C@H]2CN(Cc2nc(N3CCOCC3)c3cc(Cl)ccc3n2)C1	21.0
COc1cccc(CN2CCN(Cc3ccc(Cl)cc3)CC2)c1	-9.9
Cc1[nH]cnc1-c1nnc2n1-c1ccc(Br)cc1C(c1ccccc1Cl)=NC2	8.4
O=C(Cc1ccccc1)Oc1ccc(=O)n(-c2ccccc2)n1	-11.4
CNC(=O)Oc1ccc(-c2c[n+]3cc(C)ccc3n2C)cc1	-6.2
O=C1NC(=S)NC(=O)C1=Cc1ccccc1OCc1ccc(C(=O)O)cc1	-9.6
COC(=O)C1(c2ccccc2)CCN(C)CC1	8.7
O=C1NC(=O)C2C1C1(c3ccccc3)NC2(c2ccccc2)C2C(=O)NC(=O)C21 (configuration not stated)	4.0
C=CCN1C(=O)/C(=C/c2cc(C)n(-c3cccnc3)c2C)C(=O)NC1=S	3.8
COc1ccc(N2C(=O)/C(=C/c3cc(C)n(-c4ccc(C(=O)O)cc4C)c3C)C(=O)NC2=S)c(OC)c1	36.7*
CC(=O)N(C)c1ccc2n(C)c(-c3ccc(OC(=O)N(C)C)cc3)c[n+]2c1	-4.1
NCCc1cn2ccccc2n1	-1.4
CN1C(=O)N(C)C(=O)C(Cl)(Cl)C1=O	32.7*
CC(C)NCC(O)COc1ccc2[nH]cc(CCN)c2c1 (configuration not stated)	5.6
O=C1NC(=O)N(Cc2ccc(F)cc2)C(=O)/C1=C\c1ccoc1	75.8*
CCCC1=C(C(=O)OCC)C2(C(=O)Nc3ccccc32)C(C(=O)OCc2ccccc2)C(=N)O1 (configuration not stated)	6.4
O=C1NC(=O)N(c2ccccc2)C(=O)/C1=C\c1ccccc1	-10.0
O=C1C(=O)c2ccccc2-c2ccccc21	98.0*
CN(C)CC(O)c1ccccc1Cl (configuration not stated)	4.0
N#CC1C(=N)Oc2c(c(=O)oc3ccccc23)C1c1ccc(Cl)c(Cl)c1 (configuration not stated)	-3.9
O=C1C(=O)c2cccc3cccc1c23	0.7
Fc1ccc2c(c1)C1C=CCC1C(c1cccnc1)N2 (configuration not stated)	3.0
Cc1nnc2n1NC(c1cc3ccccc3n3nnnc13)S2 (configuration not stated)	3.4
CN(C)C(=O)Oc1cccc(-c2c[n+]3cc(C(F)(F)F)ccc3n2C)c1	-2.4
O=C1C(=O)c2c3ccccc3cc3cccc1c23	-1.2
